From PubChem BioAssay
Values without a mark were called inactive. A call without a number means that no potency is given here. For some assays here: Potency and affinity values are given separately. Activity calls are given as the source filed them. Unless noted, no rule for the calls is given here.

Columns and labels:
[1] = antimalarial activity against Dd2 strain (AID 2302;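 active = growth inhibition above 50% at the single 2 µM test dose, taken to imply half-maximal potency below 2 µM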); conditions: P. falciparum Dd2 in RBCs, LDH growth readout, 72 h; at 2 µM; stronger effect = higher value
[2] = human hepatoma cell viability loss – ATP luminescence, cytotoxicity control for P. falciparum antimalarial project, primary screen (AID 2303;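 active = inhibition above 50%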); conditions: HepG2 viability, 24-48 h, at 10 µM, stronger effect = higher value
[3] = biological target: L-lactate dehydrogenase (Plasmodium falciparum (isolate CDC / Honduras)) (UniProt Q27743); assay: PfLDH activity inhibition – cell lysate, 3D7 strain, counter-screen for P. falciparum growth inhibition project (AID 2304); conditions: P. falciparum 3D7 crude extract, LDH APAD/NBT absorbance; at 2 µM; stronger effect = higher value
[4] = inhibition of 3D7 malaria parasite growth – strain 3D7 (AID 2306); conditions: P. falciparum 3D7 erythrocytic growth, LDH absorbance, 72 h; at 2 µM; stronger effect = higher value
[5] = biological target: Calcium-dependent protein kinase 1 (Plasmodium falciparum (isolate 3D7)) (UniProt P62344); assay: PfCDPK1 kinase inhibitors, biochemical, TCAMS library (AID 1159585; cut-off not given, nearly all actives have IC50 up to about 0.98 µM;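 also: inhibitors leave more ATP so luminescence rises with inhibition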); conditions: recombinant PfCDPK1, Kinase-Glo ATP depletion luminescence
[6] = biological target: Plasmodium falciparum protein kinase 6 (PK6, PF3D7_1337100) (UniProt Q8IDW1); assay: PfPK6 kinase inhibitors, biochemical, TCAMS library (AID 1159586); conditions: recombinant PfPK6, Kinase-Glo ATP depletion luminescence
[7] = biological target: Protein kinase 7 (PK7), Plasmodium falciparum 3D7 (PF3D7_0213400) (UniProt Q7YTF7); assay: inhibition of Plasmodium PK7 catalytic activity – biochemical, TCAMS antimalarial set, Kinase-Glo luminescence (AID 1159587); conditions: recombinant PfPK7, Kinase-Glo ATP depletion luminescence
[8] = biological target: Calcium-dependent protein kinase 4 (Plasmodium falciparum (isolate 3D7)) (UniProt Q8IBS5); assay: PfCDPK4 kinase inhibitors, biochemical, TCAMS library (AID 1159588; cut-off not given, nearly all actives have IC50 up to about 0.91 µM); conditions: recombinant PfCDPK4, Kinase-Glo ATP depletion luminescence
Sequence of Calcium-dependent protein kinase 4 (Plasmodium falciparum (isolate 3D7)) (Q8IBS5 whole entry, looked up): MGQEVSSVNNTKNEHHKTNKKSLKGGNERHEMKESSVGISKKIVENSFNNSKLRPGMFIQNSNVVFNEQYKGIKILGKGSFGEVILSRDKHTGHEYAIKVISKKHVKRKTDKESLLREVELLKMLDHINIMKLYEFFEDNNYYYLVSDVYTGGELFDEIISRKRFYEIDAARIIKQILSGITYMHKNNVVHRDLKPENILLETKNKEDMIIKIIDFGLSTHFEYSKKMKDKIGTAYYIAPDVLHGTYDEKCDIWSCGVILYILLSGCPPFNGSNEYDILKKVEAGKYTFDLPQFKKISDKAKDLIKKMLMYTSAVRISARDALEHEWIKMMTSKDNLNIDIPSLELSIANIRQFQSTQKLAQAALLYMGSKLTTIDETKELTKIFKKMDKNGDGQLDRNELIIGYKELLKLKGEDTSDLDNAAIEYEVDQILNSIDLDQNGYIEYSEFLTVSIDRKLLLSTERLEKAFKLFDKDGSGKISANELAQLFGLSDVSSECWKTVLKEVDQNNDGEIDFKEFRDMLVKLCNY

Sequence of Protein kinase 7 (PK7), Plasmodium falciparum 3D7 (PF3D7_0213400) (Q7YTF7 1-343): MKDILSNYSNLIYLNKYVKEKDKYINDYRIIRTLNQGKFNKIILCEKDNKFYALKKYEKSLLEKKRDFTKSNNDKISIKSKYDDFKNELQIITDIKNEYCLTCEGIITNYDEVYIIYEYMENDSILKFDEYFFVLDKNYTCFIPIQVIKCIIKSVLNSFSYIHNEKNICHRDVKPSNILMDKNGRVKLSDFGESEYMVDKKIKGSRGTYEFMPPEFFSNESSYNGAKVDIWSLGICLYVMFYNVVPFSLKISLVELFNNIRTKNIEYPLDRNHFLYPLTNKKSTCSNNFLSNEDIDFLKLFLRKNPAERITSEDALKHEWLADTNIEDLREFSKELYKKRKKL
Sequence of Calcium-dependent protein kinase 1 (Plasmodium falciparum (isolate 3D7)) (P62344 whole entry, looked up): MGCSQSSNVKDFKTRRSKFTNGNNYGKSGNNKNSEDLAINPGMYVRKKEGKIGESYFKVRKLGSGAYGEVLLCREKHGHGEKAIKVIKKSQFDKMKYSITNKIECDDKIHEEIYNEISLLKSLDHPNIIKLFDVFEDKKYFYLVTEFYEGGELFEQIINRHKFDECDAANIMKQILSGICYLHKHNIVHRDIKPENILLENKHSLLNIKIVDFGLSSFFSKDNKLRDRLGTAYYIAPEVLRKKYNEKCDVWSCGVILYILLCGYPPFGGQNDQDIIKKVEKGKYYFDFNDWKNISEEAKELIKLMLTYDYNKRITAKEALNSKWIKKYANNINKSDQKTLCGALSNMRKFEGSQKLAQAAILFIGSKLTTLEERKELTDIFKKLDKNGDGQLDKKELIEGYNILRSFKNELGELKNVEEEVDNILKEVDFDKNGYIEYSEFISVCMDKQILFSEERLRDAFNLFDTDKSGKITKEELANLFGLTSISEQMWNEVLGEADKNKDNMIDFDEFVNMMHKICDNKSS
Sequence of Plasmodium falciparum protein kinase 6 (PK6, PF3D7_1337100) (Q8IDW1 1-305): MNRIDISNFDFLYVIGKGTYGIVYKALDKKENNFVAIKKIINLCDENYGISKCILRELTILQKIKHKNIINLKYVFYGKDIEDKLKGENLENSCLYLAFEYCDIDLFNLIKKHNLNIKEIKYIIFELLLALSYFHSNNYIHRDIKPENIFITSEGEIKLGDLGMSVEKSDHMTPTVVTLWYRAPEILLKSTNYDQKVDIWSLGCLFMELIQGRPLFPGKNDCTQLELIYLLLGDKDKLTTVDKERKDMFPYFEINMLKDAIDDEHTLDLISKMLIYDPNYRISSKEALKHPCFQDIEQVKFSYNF
Sequence of L-lactate dehydrogenase (Plasmodium falciparum (isolate CDC / Honduras)) (Q27743 whole entry, looked up): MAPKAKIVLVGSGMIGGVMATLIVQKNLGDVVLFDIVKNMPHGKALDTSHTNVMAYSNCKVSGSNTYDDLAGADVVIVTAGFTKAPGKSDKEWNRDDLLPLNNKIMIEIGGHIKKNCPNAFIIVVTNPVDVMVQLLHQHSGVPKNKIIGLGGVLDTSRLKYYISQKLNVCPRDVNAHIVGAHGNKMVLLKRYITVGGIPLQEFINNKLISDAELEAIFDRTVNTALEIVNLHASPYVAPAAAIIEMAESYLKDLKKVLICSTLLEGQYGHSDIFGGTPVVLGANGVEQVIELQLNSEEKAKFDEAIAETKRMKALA

| Compound | growth inhibition [1] | inhibition [2] | inhibition [3] [%] | growth inhibition [4] | outcome [5] | outcome [6] | outcome [7] | outcome [8] |
| --- | --- | --- | --- | --- | --- | --- | --- | --- |
| COc1cc2nc(Nc3ccc(C)cc3)nc(Nc3ccc(C)cc3)c2cc1OC | 100% (active) | 99% (active) | -1 | 101% (active) | inactive | inactive | inactive | inactive |
| Cc1cc(N)c2cc(NC(=O)/C=C/c3ccccc3)ccc2n1 | 68% (active) | 20% | 0 | 102% (active) | inactive | inactive | inactive | inactive |
| O=S1C(Cl)=C(c2ccc(Cl)cc2)c2ccc(Cl)cc21 (stereo unspecified) | 99% (active) | 33% | 1 | 91% (active) | inactive | inactive | inactive | inactive |
| COc1ccc(CCN(C)CCOc2ccc(NC(=O)COc3ccc4sc5ccccc5c(=O)c4c3)cc2)cc1OC | 91% (active) | 99% (active) | -1 | 100% (active) | inactive | inactive | inactive | inactive |
| Cc1noc(C)c1-c1ccc2c(Nc3ccc(C#N)cc3)c(C(N)=O)cnc2c1 | 73% (active) | 6% | 7 | 97% (active) | inactive | inactive | inactive | inactive |
| Cc1[nH]c(C)c(-c2ccc(Oc3ccc(F)cc3)cc2)c(=O)c1Cl | 98% (active) | 14% | 4 | 99% (active) | inactive | inactive | inactive | inactive |
| CCCNCc1ccc(-c2ccc(CN(CC3CCCO3)C(=O)COc3ccccc3Cl)cc2)nc1 (stereo unspecified) | 11% | 5% | -3 | 89% (active) | inactive | inactive | inactive | inactive |
| Cc1cc(C)n2nc(C(=O)Nc3cc(C(F)(F)F)ccc3N3CCOCC3)nc2n1 | 91% (active) | 2% | -3 | 94% (active) | inactive | inactive | inactive | inactive |
| CC1CCN(c2nc(C(=O)Nc3cccc4c3CCCC4)c(C(C)C)s2)CC1 | 49% | 14% | 3 | 96% (active) | inactive | inactive | inactive | inactive |
| O=S(=O)(Nc1cccc(CCN2CCC(N3CCCCC3)CC2)c1)c1ccc(-c2ccccc2)cc1 | 49% | 76% (active) | 1 | 100% (active) | inactive | inactive | inactive | inactive |
| OCC1CCN(Cc2ccc(-c3ccc(-c4nc5ccc(F)cc5[nH]4)s3)cc2)CC1 | 98% (active) | 14% | -3 | 101% (active) | inactive | inactive | inactive | inactive |
| Cc1cccc2[nH]c(-c3cccc(-c4cccc(NC(=O)Nc5ccc(Cl)c(Cl)c5)c4)c3)nc12 | 96% (active) | 24% | 1 | 101% (active) | inactive | inactive | inactive | inactive |
| Oc1ccc(C2CNCCc3c2cc(O)c(OCc2ccccc2)c3Cl)cc1 (stereo unspecified) | 8% | 14% | 5 | 98% (active) | inactive | inactive | inactive | inactive |
| COc1ccc2nccc(NN=CC=Cc3ccccc3)c2c1 | 99% (active) | 11% | -3 | 101% (active) | inactive | inactive | inactive | inactive |
| CCNc1cc(C(=O)N[C@@H](Cc2ccc(F)c(F)c2)[C@H](O)CNC2CCCCC2)cc(N2CCCCS2(=O)=O)c1 | 84% (active) | 1% | -2 | 100% (active) | inactive | inactive | inactive | inactive |
| Oc1ccc(Cl)c2c1C(c1ccccc1)=NCC2 | 43% | -9% | -4 | 95% (active) | inactive | inactive | inactive | inactive |
| CC(Cc1ccc(NC(=O)c2ccc(CNCCc3ccccc3)cc2)cc1)NCCc1cccc(Cl)c1 (stereo unspecified) | 99% (active) | 100% (active) | 0 | 100% (active) | inactive | inactive | inactive | inactive |
| CS(=O)(=O)CCNCc1cccc(-c2ccc3c(Nc4ccc(Oc5ccccc5)cc4)ccnc3c2)c1 | 96% (active) | 18% | 6 | 101% (active) | inactive | inactive | inactive | inactive |
| N#Cc1ccc(CN2CCCN(Cc3cccc(NC(=O)c4cc5ccccc5s4)c3)CC2)cc1 | 36% | 31% | 0 | 97% (active) | inactive | inactive | inactive | inactive |

| Compound | growth inhibition [1] | inhibition [2] | inhibition [3] [%] | growth inhibition [4] | outcome [5] | outcome [6] | outcome [7] | outcome [8] |
| --- | --- | --- | --- | --- | --- | --- | --- | --- |
| CCCCCN1CCCC1CNS(=O)(=O)c1ccc(C(=O)Nc2ccc(C(F)(F)F)cc2)cc1 (stereo unspecified) | -3% | 19% | -2 | 87% (active) | inactive | inactive | inactive | inactive |
| CN(CCN)Cc1cccc(-c2cccc(-c3nc4ccc(F)cc4[nH]3)c2)c1 | 19% | 20% | 6 | 95% (active) | inactive | inactive | inactive | inactive |
| O=C(Nc1ccc(F)cc1)NC1CCN(CCCCCNC(=O)[C@@H]2C[C@H]2c2ccc(Cl)c(Cl)c2)CC1 | 20% | 46% | -2 | 101% (active) | inactive | inactive | inactive | inactive |
| COc1cc2nc(N3CCN(C(=O)c4ccc(N(C(=O)OC(C)(C)C)C(=O)OC(C)(C)C)cc4)CC3)nc(N)c2cc1OC | 19% | 12% | 1 | 96% (active) | inactive | inactive | inactive | inactive |
| Cc1[nH]c(C)c(-c2ccc(OCCn3cnc(Cl)c3Cl)cc2)c(=O)c1Br | 35% | 2% | 2 | 95% (active) | inactive | inactive | inactive | inactive |
| COc1ccc(Cl)c(CC2c3cc(O)c(Cl)cc3CCN2C)c1 (stereo unspecified) | 72% (active) | 9% | -1 | 98% (active) | inactive | inactive | inactive | inactive |
| CCc1c(CCNCCCCCCNCCc2ccc([N+](=O)[O-])cc2)ccc(OC)c1OC | 2% | 35% | 6 | 101% (active) | inactive | inactive | inactive | inactive |
| CC1Cc2ccccc2N1S(=O)(=O)c1cccc(C(=O)Nc2nc(-c3ccccn3)cs2)c1 (stereo unspecified) | 77% (active) | 32% | -2 | 84% (active) | inactive | inactive | inactive | inactive |
| O=S(=O)(NCCCN1CCOCC1)c1ccc2nccc(Nc3ccc(Oc4ccccc4)cc3)c2c1 | 92% (active) | 1% | -2 | 95% (active) | inactive | inactive | inactive | inactive |
| CCc1c[nH]c2c(N3CCCC3=O)cc(C(=O)N[C@@H](Cc3ccccc3)[C@H](O)CNC(C)(C)c3cccc(OC)c3)cc12 | 98% (active) | 0% | 2 | 93% (active) | inactive | inactive | inactive | inactive |
| CCNc1cc(C(=O)N[C@@H](Cc2ccccc2)[C@H](O)CNC2(C(C)C)CCC2)cc(N2CCCCS2(=O)=O)c1 | 85% (active) | -3% | -2 | 99% (active) | inactive | inactive | inactive | inactive |
| CC(=O)Oc1c(C2CCN(CCCCNC(=O)c3ccc(NC(=O)c4ccc(Cl)cc4)cc3)CC2)ccc2c1CCCC2 | 80% (active) | 21% | 2 | 100% (active) | inactive | inactive | inactive | inactive |
| O=c1[nH]c(=O)n2c(nc3ccccc32)[nH]1 | -1% | 21% | 6 | 95% (active) | inactive | inactive | inactive | inactive |
| CC(=NN=C(N)N)c1ccc2c(ccc3ccccc32)c1 | 15% | 47% | 8 | 100% (active) | inactive | inactive | inactive | inactive |
| COc1ccc2nccc(N(C)CC3(O)CCN(CCc4ccc5c(c4)OCCO5)CC3)c2n1 | 96% (active) | 15% | -3 | 100% (active) | inactive | inactive | inactive | inactive |
| COc1ccc(CCN(C)CCOc2ccc(NC(=O)c3cccc4cc5ccccc5nc34)cc2)cc1OC | 99% (active) | 37% | -5 | 100% (active) | inactive | inactive | inactive | inactive |
| Cc1ccnc(NC(=O)c2cc(-c3cccc([N+](=O)[O-])c3)nc3onc(C)c23)c1 | 44% | 5% | -1 | 91% (active) | inactive | inactive | inactive | inactive |
| CCOC(=O)/C(=N\OC(C)(C)C(=O)NCc1ccc(O)c(O)c1)c1csc(NC(c2ccccc2)(c2ccccc2)c2ccccc2)n1 | 99% (active) | 13% | -3 | 100% (active) | inactive | inactive | inactive | inactive |
